From PubChem BioAssay
Bim-Mcl-1 – inhibitors of Bim peptide binding to Mcl-1, primary screen, biochemical, bead-based flow cytometry, multiplex | Bim peptide-Mcl-1 binding | inhibition, % at 10 µM | AID 1009, 2008 | hit rate 0.1% among 190,000; in the data active = inhibition above about 40%
Mcl1 Noxa PPI – Mcl-1/Noxa binding inhibitors, primary screen, biochemical, TR-FRET, 1536-well; inhibition, % at 21.7 µM; Induced myeloid leukemia cell differentiation protein Mcl-1 (Homo sapiens), Q07820; TR-FRET Mcl-1/Noxa peptide binding, 2 h; hit rate 1.5% among 220,000;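 active = compounds that cut the protein-peptide binding signal by more than 50% relative to plate controls in a single-dose test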;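 also: His-tagged Mcl-1 with rhodamine Noxa BH3 peptide and terbium anti-His antibody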
MCL1-BIM inh – inhibitors of MCL1 binding to BIM-BH3, primary screen, biochemical, fluorescence polarization; GST-MCL1 / FITC-Bim-BH3 fluorescence polarization; inhibition, % at 10.9 µM; hit rate 0.68% among 320,000; AID 2057, 2009;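 active = inhibition above the mean inhibition of all tested compounds plus 3 SD, set per campaign, cut at about 40% in these data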;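 also: higher means more loss of mP so more displacement of Bim peptide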
Mcl1 Bid PPI – Mcl-1/Bid binding inhibitors, primary screen, biochemical, TR-FRET, 1536-well; hit rate 0.97% among 220,000; TR-FRET Mcl-1/Bid-Dy647 peptide binding; AID 1021, 2008; inhibition, % at 21.7 µM;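 active = compounds that cut the binding signal by more than half at the single screening dose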;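 also: His-tagged Mcl-1 with europium anti-His antibody binding Bid BH3 peptide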
GLD-1 RNA inh – GLD-1/TGE RNA complex disruptors, primary screen, biochemical, fluorescence polarization; Female germline-specific tumor suppressor gld-1 (Caenorhabditis elegans), Q17339; purified GLD-1 + fluorescein TGE RNA; inhibition, % at 5.96 µM; hit rate 0.44% among 320,000; AID 2280, 2010;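 active = percent inhibition above a per-plate cutoff, the plate mean of test compounds plus 3 SD, cut at about 30% in these data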
Target sequence (Q17339 whole entry, looked up): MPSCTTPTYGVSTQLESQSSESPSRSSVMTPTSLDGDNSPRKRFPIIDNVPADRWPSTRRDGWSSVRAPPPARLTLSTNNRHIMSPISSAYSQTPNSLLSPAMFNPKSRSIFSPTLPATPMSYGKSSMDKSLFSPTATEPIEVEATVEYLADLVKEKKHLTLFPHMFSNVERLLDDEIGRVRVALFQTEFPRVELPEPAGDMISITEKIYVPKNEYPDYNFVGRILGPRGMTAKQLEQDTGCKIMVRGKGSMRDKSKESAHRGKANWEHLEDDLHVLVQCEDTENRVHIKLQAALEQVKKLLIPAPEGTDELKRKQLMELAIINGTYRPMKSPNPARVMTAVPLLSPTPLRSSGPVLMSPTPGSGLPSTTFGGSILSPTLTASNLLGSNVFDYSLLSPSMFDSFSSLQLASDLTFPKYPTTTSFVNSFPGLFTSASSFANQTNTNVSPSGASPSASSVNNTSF
Bcl-xL primary – inhibitors of human Bcl-xL, primary screen, biochemical, fluorescence polarization, HTS. Bcl-2-like protein 1 (Homo sapiens), Q07817. GST-Bcl-xL / FITC-Bim BH3 peptide fluorescence polarization. inhibition, % at 10.9 µM. hit rate 0.7% among 320,000;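 active = inhibition above the mean of all tested compounds plus 3 SD, cutoff set per campaign, cut at about 30% in these data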;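 also: inhibitors lower millipolarization by displacing the labeled peptide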
Target sequence (Q07817 whole entry, looked up): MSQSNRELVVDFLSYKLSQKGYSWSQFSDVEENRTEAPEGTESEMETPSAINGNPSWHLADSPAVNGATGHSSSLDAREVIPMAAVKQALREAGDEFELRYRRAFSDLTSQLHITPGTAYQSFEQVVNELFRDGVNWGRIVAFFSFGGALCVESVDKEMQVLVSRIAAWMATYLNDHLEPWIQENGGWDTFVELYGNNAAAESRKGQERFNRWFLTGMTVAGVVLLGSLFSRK
BCLXL inh confirm – Bcl-xL inhibitors blocking Bim BH3 binding, confirmation, counter-screen for MCL1 inhibitor project, biochemical, fluorescence polarization; shares compounds with MCL1-BIM inh; GST-Bcl-xL / FITC-Bim BH3 peptide FP binding; inhibition, % at 10.9 µM; hit rate 54% among 1,700; AID 2166, 2009;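 active = inhibition above a cutoff equal to the mean inhibition of all tested compounds plus 3 SD, cut at about 30% in these data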
MCL1 inh confirm – inhibitors of MCL1 binding to BIM-BH3, confirmation, biochemical, fluorescence polarization, triplicate; GST-MCL1 / FITC-Bim-BH3 fluorescence polarization; hit rate 61% among 1,700; shares compounds with MCL1-BIM inh; inhibition, % at 10.9 µM; AID 2168, 2009;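 active = inhibition above the average of all tested compounds plus 3 SD, cut at about 40% in these data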
Of the large screens only hits and unclear results are named; the others gave an inactive call (follow-up assays come after a bar, where shown). Only some compounds are listed: those with a hit (about 2.3% of all), similar ones and a draw of the others.

Cc1ccc2[nH]cc(C(=O)CN3CCOCC3)c2c1	none
O=C(O)c1ccc(N2C(=O)/C(=C/C=C/c3ccccc3)SC2=S)cc1	MCL1-BIM inh 40 | BCLXL inh confirm inactive | MCL1 inh confirm inactive
CCOc1cccc(C2C(C(=O)c3ccc(C)o3)=C(O)C(=O)N2c2nccs2)c1 (configuration not stated)	MCL1-BIM inh 143, GLD-1 RNA inh 143, Bcl-xL primary 121 | BCLXL inh confirm 156 | MCL1 inh confirm 183
Cc1c(N)cc(N)cc1C(=O)O	MCL1-BIM inh 166, GLD-1 RNA inh 128, Bcl-xL primary 145 (no result: Bim-Mcl-1) | BCLXL inh confirm 67 | MCL1 inh confirm 44
COc1ccccc1CC(=O)OC(C)C(=O)Nc1ccc(S(=O)(=O)N2CCCCC2)cc1 (configuration not stated)	none (no result: Bim-Mcl-1, Mcl1 Noxa PPI, Mcl1 Bid PPI)
CCOc1ccc(N=C2NC(=O)S/C2=C\c2ccc(N(C)C)cc2)cc1	MCL1-BIM inh 80, GLD-1 RNA inh 43, Bcl-xL primary 70 | BCLXL inh confirm 96 | MCL1 inh confirm 113
O=C(CSc1nc(-c2ccc(F)cc2)cs1)Nc1ccccn1	MCL1-BIM inh 64 | BCLXL inh confirm inactive | MCL1 inh confirm inactive
CCN(CC)C(=O)C1c2ccccc2Oc2ccccc21	MCL1-BIM inh active, GLD-1 RNA inh 169, Bcl-xL primary 195 (no result: Bim-Mcl-1, Mcl1 Noxa PPI, Mcl1 Bid PPI) | BCLXL inh confirm 91 | MCL1 inh confirm 126
CC(=O)Nc1ccc(Nc2ccc3c4c(cc(=O)n3C)-c3ccccc3C(=O)c24)cc1	Mcl1 Noxa PPI 56, MCL1-BIM inh 57, Bcl-xL primary 61 | BCLXL inh confirm 61 | MCL1 inh confirm 70
CCNC(=O)COC(=O)c1cc(-c2ccco2)nc2ccccc12	Mcl1 Noxa PPI 81, MCL1-BIM inh 50 (no result: Bim-Mcl-1) | BCLXL inh confirm inactive | MCL1 inh confirm 76
CN(C)c1ccc(/C=N/N(CCO)C2=NS(=O)(=O)c3ccccc32)cc1	MCL1-BIM inh 140, GLD-1 RNA inh 36, Bcl-xL primary active (no result: Bim-Mcl-1, Mcl1 Noxa PPI, Mcl1 Bid PPI) | BCLXL inh confirm active | MCL1 inh confirm active
O=C(c1ccc(F)cc1)N1CCC(C(=O)N2CCN(S(=O)(=O)c3cccc([N+](=O)[O-])c3)CC2)CC1	none (no result: Bim-Mcl-1, Mcl1 Noxa PPI, Mcl1 Bid PPI)
Cc1nc2ccccc2c(=O)n1/N=C/c1ccc(O)c(O)c1O	MCL1-BIM inh 69 (no result: Bim-Mcl-1, Mcl1 Noxa PPI, Mcl1 Bid PPI) | BCLXL inh confirm inactive | MCL1 inh confirm 67
CCN(CC)C(=O)CSc1ncnc2c(-c3cccs3)nsc12	MCL1-BIM inh 64, Bcl-xL primary 35 | BCLXL inh confirm inactive | MCL1 inh confirm inactive
COc1ccccc1N1CCN(CC(=O)c2c[nH]c3ccccc23)CC1	none (no result: Bim-Mcl-1)
O=c1[nH]c(C(Cl)Cl)nc2sc3c(c12)CCN(Cc1ccccc1)C3	Mcl1 Noxa PPI 94, MCL1-BIM inh 102, Bcl-xL primary 78 | BCLXL inh confirm 56 | MCL1 inh confirm 78
Cc1ccc(-n2nnnc2SCc2nc3sc(C)c(C)c3c(=O)[nH]2)cc1	none
Nc1nonc1C(=O)N/N=C/c1ccc(-c2cccc(C(=O)O)c2)o1	none
COc1ccc(N2CCN(C(=O)CSc3ccccc3)CC2)cc1	none
COC(=O)C(Nc1nccs1)(OC)C(F)(F)F (configuration not stated)	MCL1-BIM inh 68, Bcl-xL primary 61 | BCLXL inh confirm 71 | MCL1 inh confirm 106
CCCc1cc(=O)[nH]c(SCC)n1	none
O=C(CC1CCCC1)Nc1cc(S(=O)(=O)N2CCOCC2)ccc1O	none (no result: Bim-Mcl-1, Mcl1 Noxa PPI, Mcl1 Bid PPI)
CC(C)(CNCc1ccccc1)NS(=O)(=O)c1ccc(Cl)cc1	none (no result: Bim-Mcl-1, Mcl1 Noxa PPI, MCL1-BIM inh, Mcl1 Bid PPI, Bcl-xL primary)
O=Cc1c(Sc2ccccn2)nc2ccccn2c1=O	MCL1-BIM inh 63, Bcl-xL primary 53 | BCLXL inh confirm inactive | MCL1 inh confirm inactive
O=C(CNc1ccccc1)Nc1cccc2ccccc12	none (no result: Bim-Mcl-1, Mcl1 Noxa PPI, Mcl1 Bid PPI)
O=C(c1ccc2c(=O)n(Cc3ccccc3Cl)c(=S)[nH]c2c1)N1CCCC1	none (no result: Bim-Mcl-1, Mcl1 Noxa PPI, Mcl1 Bid PPI)
COc1ccc(C(CNC(=O)c2cccc(S(=O)(=O)NCc3ccccc3)c2)N2CCOCC2)cc1 (configuration not stated)	none (no result: Bim-Mcl-1, Mcl1 Noxa PPI, Mcl1 Bid PPI)
CCN(CC(=O)Nc1ccc(NC(C)=O)cc1)C(=O)c1ccccc1SCC(=O)N1CCCC1	none (no result: Bim-Mcl-1, Mcl1 Noxa PPI, Mcl1 Bid PPI)
Cc1cc(C)cc(C(=O)NCCC(=O)NCc2cc(=O)n(C)c(=O)n2C)c1	none (no result: Bim-Mcl-1, Mcl1 Noxa PPI, Mcl1 Bid PPI)
O=C(/C=C/c1ccccc1)N(Cc1cccc(Cl)c1)C1CCS(=O)(=O)C1 (configuration not stated)	none (no result: Bim-Mcl-1)
Cc1cc(C)c[n+](-c2nc3ccccc3nc2[N-]S(=O)(=O)c2ccc(Br)s2)c1	MCL1-BIM inh 47, Bcl-xL primary 62 | BCLXL inh confirm 63 | MCL1 inh confirm 92
Cc1cc2nc3c(=O)[nH]c(=S)[nH]c3nc2cc1NC(=O)C(F)(F)F	MCL1-BIM inh active, GLD-1 RNA inh 185, Bcl-xL primary active (no result: Bim-Mcl-1, Mcl1 Noxa PPI, Mcl1 Bid PPI) | BCLXL inh confirm 185 | MCL1 inh confirm 197
Cc1ccc(C)c(C(C)NC(=O)CC#N)c1 (configuration not stated)	MCL1-BIM inh 42 | BCLXL inh confirm inactive | MCL1 inh confirm inactive
Cn1ncc([N+](=O)[O-])c1C(=O)Nc1ccc(-c2nc3ccccc3[nH]2)cc1	none
CCN(CC)c1ccc2cc(NC(=O)CCC(=O)O)c(=O)oc2c1	MCL1-BIM inh 113, GLD-1 RNA inh 75, Bcl-xL primary 103 | BCLXL inh confirm 106 | MCL1 inh confirm 118
COc1cc(/C=C(\NC(=O)c2ccccc2)C(=O)Nc2nccs2)ccc1OC(C)=O	none (no result: Bim-Mcl-1, Mcl1 Noxa PPI, Mcl1 Bid PPI)
O=C(C1=C(O)C(=O)N(c2nccs2)C1c1ccccc1)c1cc2ccccc2o1 (configuration not stated)	MCL1-BIM inh active, GLD-1 RNA inh 174, Bcl-xL primary 185 (no result: Bim-Mcl-1) | BCLXL inh confirm 177 | MCL1 inh confirm active
COc1cccc(C2=CC(c3ccc(C)cc3)n3ncnc3N2)c1 (configuration not stated)	MCL1-BIM inh 60, GLD-1 RNA inh 57, Bcl-xL primary 55 | BCLXL inh confirm inactive | MCL1 inh confirm 42
